Data from PubChem BioAssay (NCI).
Compounds without any hit were thinned out: in the full panel of roughly 83,000, 20% have a hit.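 The test compound was applied at a single concentration to cells in 96-well plates for 48 hours, and percent growth was recorded.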 Unmarked numbers belong to inactive results. Calls of active or inactive are those of the source. Rule for the calls: active = growth percent below 10; inactive = the rest.

Columns and labels:
Assay in all cases: NCI-60 one-dose screen, 48 h (100 = growth as untreated, 0 = no growth, -100 = all killed)
Details in all cases: 10 µM unless noted
NCI-H23 lung = system: NCI-H23 lung
NCI-H226 lung = system: NCI-H226 lung
NCI-H322M lung = system: NCI-H322M lung
HOP-62 NSCLC = system: HOP-62 NSCLC
NCI-H460 lung = system: NCI-H460 lung
HOP-92 NSCLC = system: HOP-92 NSCLC
NCI-H522 lung = system: NCI-H522 lung
A549/ATCC NSCLC = system: A549/ATCC NSCLC
786-0 renal = system: 786-0 renal
COLO 205 colon = system: COLO 205 colon

SMILES | growth (NCI-H23 lung) | growth (NCI-H226 lung) | growth (NCI-H322M lung) | growth (HOP-62 NSCLC) | growth (NCI-H460 lung) | growth (HOP-92 NSCLC) | growth (NCI-H522 lung) | growth (A549/ATCC NSCLC) | growth (786-0 renal) | growth (COLO 205 colon)
Oc1[nH]c2ccc(Cl)cc2c1N=Nc1nc(N=Nc2c(O)[nH]c3ccc(Cl)cc23)nc(N2CCCCC2)n1 | 27.3% | 63.4% | 59.4% | 94% | 78% | 125% | 45.2% | 60.4% | 66% | 66.6%
CCOC(=O)c1cccc(NC2=C(Cl)C(=O)c3nc(C)ccc3C2=O)c1 | 65.2% | 89.5% | 104% | 112% | 100% | 108% | 88.4% | 101% | 103% | 120%
COc1cc(OC)cc(-c2cc(-c3c[nH]c4ccccc34)nc(-c3c[nH]c4ccccc34)c2C#N)c1 | 104% | 87.3% | 105% | 96.3% | 103% | 95% | 92.1% | 98.5% | 105% | 110%
Cc1ccc2c(n1)C(=O)C(Cl)=C(Nc1cccc(C)c1C)C2=O | -10.6% (active) | 18.7% | 16.9% | -0.0437% (active) | 36.8% | -1.44% (active) | -37.5% (active) | 41.5% | 21.9% | 87.7%
CNC(=O)c1cc(-c2ccc(NC(=S)Nc3cccc(C(F)(F)F)c3)cc2)nc2cccnc12 | 92.4% | 95.8% | 96.1% | 102% | 99.4% | 85% | 89.7% | 96.9% | 96.7% | 104%
C(=N\Nc1nc(N/N=C/c2ccc3c(c2)OCO3)nc(N2CCCCC2)n1)/c1ccc2c(c1)OCO2 | 101% | 101% | 98.5% | 123% | 90.6% | 96% | 91.9% | 91.4% | 86.6% | 85.9%
O=C1/C(=C/C=C/c2ccco2)SC(=S)N1Cc1ccccc1 | 89.6% | 95.2% | 91.8% | 105% | 95.2% | 87.1% | 98.4% | 93.7% | 101% | 121%
C#C[C@]1(O)CC[C@H]2[C@@H]3CC=C4c5sc(NCc6ccccc6)nc5CC[C@]4(C)[C@H]3CC[C@@]21C | 54.2% | 75.6% | 59.9% | 14.1% | 51.8% | 23.1% | 80% | 52% | -72.3% (active) | 37%
O=C(Nc1ccc(N=Cc2c(O)[nH]c3ccccc23)cc1)Nc1ccc(S(=O)(=O)Nc2ncccn2)cc1 | 27.1% | 96.7% | 114% | 99% | 104% | 94.2% | 95% | 101% | 100% | 125%
COc1cc(C(=O)c2cc(C(C)=O)c3c(C)cccn23)cc(OC)c1OC | 101% | 89.9% | 98.5% | 99.5% | 102% | 110% | 90.2% | 104% | 91% | 110%
CCOC(=O)c1c(NC(=O)c2ccc(C(F)(F)F)cc2)sc2c3c(ccc12)OCN(C)C3 | 85.6% | 97% | 73.4% | -53.2% (active) | -17.8% (active) | 14.5% | -60.3% (active) | -37.9% (active) | 30.8% | -22% (active)
CCc1cc(OC(=O)N2CCN(CCC(C)(COC(C)(C)C)COC(C)(C)C)CC2)ccc1Nc1cc(-c2ccc(-n3cccn3)cc2)[nH]n1 | 83.9% | 67.1% | 101% | 91.7% | 74.4% | 73.1% | 80.7% | 81.1% | 85.8% | 80.8%
O=C(NNc1nc2cc(F)cc(F)c2n2cccc12)c1cccnn1 | 21.7% | -3.91% (active) | 28.4% | 28.2% | 6.92% (active) | 75.4% | 0.0735% (active) | 17.5% | 14.3% | 16.3%
CCCNNC(=O)c1ccc(-c2ccc(NC(=O)CCCCCCC(=O)N[C@H](C(=O)N3C[C@H](O)C[C@H]3C(=O)N[C@@H](C)c3ccc(-c4scnc4C)cc3)C(C)(C)C)cc2)cc1 | 37.3% | 46.5% | 34.7% | 27.8% | 31.8% | -26.7% (active) |  | 72.4% | 36.9% | -31.1% (active)
CSc1ccc(C(=NNS(=O)(=O)c2ccc(C)cc2)c2ccc(Cl)cc2)cc1 | 94% | 98% | 92.7% | 98.6% | 104% | 86.9% | 94.4% | 99.6% | 104% | 119%
CN1CCN(c2ccc(Nc3nc(NCCCNS(=O)(=O)c4ccc(Cl)cc4)c4sccc4n3)cc2)CC1 | 65% | 99.6% | 33.7% | 52.5% | 7.38% (active) | 49.4% |  | 21.9% | -43.2% (active) | -38.3% (active)
N#Cc1c(-c2ccc(Br)cc2)cc(-c2c[nH]c3ccccc23)nc1N | 51.3% | 60% | 67.6% | 42.5% | 16.7% | 43.6% |  | 42.1% | 79.7% | 51.5%
Brc1ccc(-c2cc(-c3ccc4c(c3)OCCO4)n[nH]2)s1 | 40.6% | 75.4% | 42.7% | 51.3% | 14.3% | 64.2% | 20.9% | 33.3% | 73.5% | 28.7%
COc1ccc(/C=N\NC(=O)c2cnn(CC(O)c3ccccc3)c2N)cc1OCc1ccc(Cl)cc1 (stereo not drawn) | 74.7% | 90.7% | 85% | 84.1% | 44.3% | 86% |  | 62.9% | 96.2% | 72.8%
O=C(CCCCCCNC(=O)C(O)(O)C(F)(F)F)Nc1ccc(Cl)cc1 | 24.3% | 66.6% | 44% | 4.42% (active) | 23.3% | 6.13% (active) |  | 20.7% | 35.7% | -57.4% (active)
O=C(Nc1cccc(Cl)c1)Nc1nc2cc([N+](=O)[O-])ccc2o1 | 38.4% | 56.1% | 37.4% | 58% | 26.5% | -4.19% (active) |  | 44.6% | 44.2% | 75.1%
COc1ccc2c(c1)c(-c1nc(N)nnc1-c1c[nH]c3ccccc13)cn2C | 47.7% | 37.6% | 57.3% | 44.8% | 14.2% | 54% |  | 48.4% | 54.5% | 29.3%
CCCCCc1ccc(S(=O)(=O)Nc2cc(-c3csc(N)n3)ccc2OC)cc1 | 88.7% | 80% | 103% | 108% | 99.5% | 97.3% |  | 88% | 99.1% | 117%
CCN(CC)c1ccc(/C=N/NC(=O)c2ccc(S(N)(=O)=O)cc2)c(O)c1 | 20.7% | 43.1% | 22.1% | 11.6% | 4.16% (active) | 53.1% | 15.1% | 16% | 4.11% (active) | 14.3%
C#Cc1nc(C(=O)NCCCCCCC(=O)NO)cs1 | -74.6% (active) | 39.1% | 29.4% | 16.9% | 16% | -74.6% (active) |  | 10.2% | -83.4% (active) | -61.7% (active)
Cc1[nH]c(C(=O)Nc2ccc(C(=O)NCC3CCNCC3)cc2OC(C)C)c(Cl)c1Cl | 83% | 83.6% | 92.1% | 86.4% | 34.7% | 65.9% |  | 65.4% | 79.8% | -13.3% (active)
CC(=C(c1ccc(OCCN(C)C)cc1)c1ccc(OCCN(C)C)cc1)c1ccc(Cl)cc1 | 29.5% | -11.9% (active) | -3.42% (active) | -57.8% (active) | -71.9% (active) | -9.45% (active) |  | -65% (active) | -67.5% (active) | -50% (active)
CN1CCN(c2ccc(Nc3nc(NCCNC(=O)c4ccccc4)c4sccc4n3)cc2)CC1 | 74.2% | 108% | 85.2% | 104% | 74% | 69.4% |  | 67.4% | 45.6% | 56.5%
